# From the supplement of paper PMC9694430
# Where a name gives a salt, the structure may show the parent alone.
# What was measured:
# Test in all cases: thermal shift delta Tm vs DMSO control; higher = stronger stabilization (binding)
# Conditions in all cases: 12.5 µM; protein concentration 2 µM
# LOC_OS01G01410-cb001 = tested on: LOC_OS01G01410-cb001
# Outline: (§1)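 Heating from 25°C to 95°C at 0.05°C/s, fluorescence was recorded for 19.5 μl wells of 2 μM E. coli-expressed, purified rice kinase domain in 100 mM potassium phosphate pH 7.5, 150 mM NaCl, 10% glycerol and 5 × SYPRO Orange with compound in DMSO. Boltzmann fits gave melting temperatures for this differential scanning fluorimetry assay. The shift reported is the mean of three replicates against the DMSO-only protein.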
# LOC_OS01G02750-cb003 = tested on: LOC_OS01G02750-cb003
# Outline: as §1
# LOC_OS01G10900-cb004 = tested on: LOC_OS01G10900-cb004
# Outline: as §1
# LOC_OS01G13800-cb001 = tested on: LOC_OS01G13800-cb001
# Outline: as §1
# LOC_OS01G14860-cb001 = tested on: LOC_OS01G14860-cb001
# Outline: as §1
# LOC_OS01G21960-cb002 = tested on: LOC_OS01G21960-cb002
# Outline: as §1
# LOC_OS01G48390-cb002 = tested on: LOC_OS01G48390-cb002
# Outline: as §1
# LOC_OS01G51400-cb002 = tested on: LOC_OS01G51400-cb002
# Outline: as §1
# LOC_OS01G52050-cb004 = tested on: T1, LOC_OS01G52050-cb004
# T1 sequence (whole entry): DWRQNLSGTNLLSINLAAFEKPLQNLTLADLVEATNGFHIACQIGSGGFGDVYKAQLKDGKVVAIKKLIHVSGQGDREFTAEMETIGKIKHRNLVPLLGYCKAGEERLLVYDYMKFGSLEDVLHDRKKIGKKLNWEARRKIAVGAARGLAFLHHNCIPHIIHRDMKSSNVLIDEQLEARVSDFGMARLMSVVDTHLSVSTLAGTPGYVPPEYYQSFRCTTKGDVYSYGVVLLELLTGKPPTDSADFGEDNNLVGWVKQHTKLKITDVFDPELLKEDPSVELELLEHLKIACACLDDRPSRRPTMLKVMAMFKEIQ
# Outline: as §1
# LOC_OS01G57100-cb003 = tested on: LOC_OS01G57100-cb003
# Outline: as §1
# LOC_OS01G60330-cb001 = tested on: LOC_OS01G60330-cb001
# Outline: as §1
# LOC_OS01G60700-cb002 = tested on: LOC_OS01G60700-cb002
# Outline: as §1
# LOC_OS01G63280-cb003 = tested on: LOC_OS01G63280-cb003
# Outline: as §1
# LOC_OS01G67340-cb003 = tested on: LOC_OS01G67340-cb003
# Outline: as §1
# LOC_OS01G70970-cb002 = tested on: LOC_OS01G70970-cb002
# Outline: as §1
# LOC_OS02G07810-cb001 = tested on: LOC_OS02G07810-cb001
# Outline: as §1
# LOC_OS02G08530-cb003 = tested on: LOC_OS02G08530-cb003
# Outline: as §1
# LOC_OS02G14120-cb001 = tested on: LOC_OS02G14120-cb001
# Outline: as §1
# LOC_OS02G17970-cb001 = tested on: LOC_OS02G17970-cb001
# Outline: as §1
# LOC_OS01G39600-cb002 = tested on: LOC_OS01G39600-cb002
# Outline: as §1
# 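Also: purified Escherichia coli-expressed rice kinase domain construct.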
Compound,thermal shift delta Tm (LOC_OS01G01410-cb001) [°C],thermal shift delta Tm (LOC_OS01G02750-cb003) [°C],thermal shift delta Tm (LOC_OS01G10900-cb004) [°C],thermal shift delta Tm (LOC_OS01G13800-cb001) [°C],thermal shift delta Tm (LOC_OS01G14860-cb001) [°C],thermal shift delta Tm (LOC_OS01G21960-cb002) [°C],thermal shift delta Tm (LOC_OS01G48390-cb002) [°C],thermal shift delta Tm (LOC_OS01G51400-cb002) [°C],thermal shift delta Tm (LOC_OS01G52050-cb004) [°C],thermal shift delta Tm (LOC_OS01G57100-cb003) [°C],thermal shift delta Tm (LOC_OS01G60330-cb001) [°C],thermal shift delta Tm (LOC_OS01G60700-cb002) [°C],thermal shift delta Tm (LOC_OS01G63280-cb003) [°C],thermal shift delta Tm (LOC_OS01G67340-cb003) [°C],thermal shift delta Tm (LOC_OS01G70970-cb002) [°C],thermal shift delta Tm (LOC_OS02G07810-cb001) [°C],thermal shift delta Tm (LOC_OS02G08530-cb003) [°C],thermal shift delta Tm (LOC_OS02G14120-cb001) [°C],thermal shift delta Tm (LOC_OS02G17970-cb001) [°C],thermal shift delta Tm (LOC_OS01G39600-cb002) [°C]
Cc1ccc(C(=O)Nc2cccc(C(F)(F)F)c2)cc1Nc1nc(-c2cccnc2)nc2c1cnn2C,1.82,7.19,1.25,1.68,1.28,2.07,2.62,1.11,2.93,2.35,2.86,1.11,0.24,0.79,0.92,1.8,1.77,0.87,2.02,
Cn1c(Nc2ccc(C(F)(F)F)cc2)nc2cc(Oc3ccnc(-c4ncc(C(F)(F)F)[nH]4)c3)ccc21,2.71,15.5,2.13,3.67,5.02,4.72,4.18,,6.02,4.82,16.6,0.58,24.5,1.4,1.63,3.92,0.26,0.77,2.38,5.68
O=C(O[C@@H]1Cc2c(O)cc(O)cc2O[C@@H]1c1cc(O)c(O)c(O)c1)c1cc(O)c(O)c(O)c1 [(-)-Epigallocatechin Gallate],0.41,,-1.77,3.77,3.47,4.17,1.57,0.81,2.23,13.4,0.66,-5.2,,1,-0.02,3.56,-2.15,0.07,,1.4
CN(C)CCOc1ccc(-c2nc(-c3ccncc3)c(-c3ccc4c(c3)CC/C4=N\O)[nH]2)cc1,1.77,0.07,3.19,0.05,0.42,-0.07,1.16,0.46,0.22,1.76,0.92,0.49,0.02,-0.45,0.15,1.2,0.96,-0.05,-0.1,0.16
Cc1nc2c(-c3cnc(N)nc3)nc(N3CCOCC3)nc2n1C(C)C,0.02,0.81,0.35,0.04,-0.18,0.83,0.44,0.69,,1.43,0.31,1.66,0.78,0.22,,1.23,1.18,0.05,2.41,1.29
CN1CCCN(C(=O)c2cccc(-c3ccc(/C=C4/C(=O)Nc5ccc(Cl)cc54)o3)c2)CC1,2.05,1.47,2.9,0.13,4.25,1.58,1.96,0.12,0.58,1.45,3.07,1.97,1.12,0.39,1.61,0.97,3.51,3.94,1.03,
CS(=O)(=O)CCNCc1ccc(-c2ccc3ncnc(Nc4ccc(OCc5cccc(F)c5)c(Cl)c4)c3c2)o1 [Lapatinib],3.23,7.61,1.97,0.94,1.79,2.25,1.79,1.92,6.04,3.37,6.75,1.03,,1.58,1.28,1.88,1.24,0.15,1.82,3.93
C#Cc1cccc(Nc2ncnc3cc(OCCOC)c(OCCO)cc23)c1,1.63,0.85,1.08,0.74,0.28,0.99,2.12,0.19,1.63,0.15,0.3,0.24,-0.13,-0.22,0.5,1.32,1.16,4.33,-0.01,2.63
O=c1[nH]nc(Sc2ncc([N+](=O)[O-])s2)n1-c1ccc2c(c1)OCCO2,1.48,,8.23,1.65,2.21,1.25,2.84,-0.65,-3.66,6.97,0,4.73,,-6.49,-7.96,1.41,1.83,,3.38,
Nc1nccc(Oc2ccc(NC(=O)c3c[nH]cc(-c4ccc(F)cc4)c3=O)cc2F)c1Cl,1.82,5.03,3.07,0.39,5.69,1.58,2.63,0.87,2.83,2.6,1.42,1.09,7.56,2.23,6.22,1.41,2.08,8.06,1.52,
O=C(NCc1cccc(O)c1)Nc1nc(-c2ccncc2)cs1,1,1.02,0.6,-0.25,1.72,1.09,1.48,0.4,1.09,0.7,0.56,1.38,-0.09,0.16,0.57,1.03,1.04,0.87,0.34,
CO[C@H]1C[C@@H]2CC[C@@H](C)[C@@](O)(O2)C(=O)C(=O)N2CCCC[C@H]2C(=O)O[C@H]([C@H](C)C[C@@H]2CC[C@H](n3cnnn3)[C@H](OC)C2)CC(=O)[C@H](C)/C=C(\C)[C@@H](O)[C@@H](OC)C(=O)[C@H](C)C[C@H](C)/C=C/C=C/C=C/1C [Zotarolimus(ABT-578)],0.49,0.69,0.11,-0.04,0.22,1.09,1.07,0.06,1,2.14,2.43,1.29,0.68,0.45,0.71,1.19,0.56,0.48,1.06,
O=c1c(O)c(-c2cc(O)c(O)c(O)c2)oc2cc(O)cc(O)c12 [Myricetin],2.93,26.2,1.94,1.96,5.72,5.56,2.72,2.08,5.01,7.25,8.95,-2.19,,2.79,2.23,2.22,2.57,2.73,5.74,4.45
Cc1ccc(NC(=O)c2ccc(CN3CC[C@H](N(C)C)C3)c(C(F)(F)F)c2)cc1Nc1nccc(-c2cncnc2)n1 [Bafetinib (INNO-406)],0.65,0.59,0.73,0.04,0.5,0.66,1.17,0.46,0.61,1.86,0.46,1.32,0.68,0.51,0.51,0.39,1.13,0.81,0.5,-0.18
CCCCCCCCc1ccc(CCC(N)(CO)CO)cc1 [Fingolimod (FTY720) HCl],-0.88,0.17,-0.2,-1.96,-1.24,-0.97,-0.85,-1.12,-0.88,0.23,0.41,0.6,-1.03,-0.42,-0.82,-1.73,-0.4,-0.78,-0.74,
Cn1cc(C2=C(c3ccc(Cl)cc3Cl)C(=O)NC2=O)c2ccccc21,4.05,13.7,6.42,1.69,6.48,4.64,2.99,13.9,14.6,6.65,11.5,4.75,15.7,,7.16,1.24,3.23,12.5,1.77,18.2
CC(C)=CC[C@@H](O)C1=CC(=O)c2c(O)ccc(O)c2C1=O [Shikonin],5.01,17.4,9.19,2.82,7.52,1.95,5.3,18.6,12.1,,-0.94,3.41,,-2.36,-5.42,0.63,-0.15,-4.81,3.84,
O=C(NC(NC(=S)Nc1ccc(F)c([N+](=O)[O-])c1)C(Cl)(Cl)Cl)C(c1ccccc1)c1ccccc1 (stereo not given),3.6,9.2,2.57,2.31,3.26,3.31,3.82,1.04,3.03,4.28,8.97,3.48,,0.17,1.86,3.38,2.71,2.37,3.46,28.9
CC(C)(C)c1cc(/C=C(\C#N)C(N)=S)cc(C(C)(C)C)c1O [Tyrphostin AG 879],2.99,5.43,4.19,2.01,2.28,1.97,1.74,0.42,4.16,5.01,3.04,4.7,,,2.23,2.55,2.78,4.98,3.25,
N#C/C(=C\c1ccc(O)c(O)c1)C(=O)NCc1ccccc1 [AG-490 (Tyrphostin B42)],2.63,17.9,0.93,1.74,1.27,1.78,1.08,0.47,0.46,0.3,0.46,1.9,0.34,0.38,0.32,1.89,0.84,-0.01,1.7,-0.2
O=C(O)c1cc(O)c2c(c1)[C@@H]([C@H]1c3cc(C(=O)O)cc(O)c3C(=O)c3c(O[C@@H]4O[C@H](CO)[C@@H](O)[C@H](O)[C@H]4O)cccc31)c1cccc(O[C@@H]3O[C@H](CO)[C@@H](O)[C@H](O)[C@H]3O)c1C2=O [Sennoside B],4.96,27.3,6.66,2.08,4.72,3.52,4.78,,8.22,5.41,,2.73,19.9,,1.98,0.69,0.42,0.03,3.25,
Cc1[nH]nc2ccc(-c3cncc(OC[C@@H](N)Cc4ccccc4)c3)cc12,0.54,2.26,0.37,0.21,4.96,3.58,1.02,0.06,2.3,1.88,0.68,1.01,0.26,1.12,0.36,1.05,2.68,3.18,0.41,-0.73
